Drawing on PubChem BioAssay AID463173 (ICCB-Longwood Screening Facility, Harvard Medical School, 2010), this text covers survival for 93 molecules.

Out of some 52,000 compounds screened, about 4,300 (8.3%) were called active. Cut-off read from the data, not from the text of the source: active = survival mostly below about 52% (no sharp cut-off); inactive = mostly above about 56%. What follows is part of a selection rich in actives, with near analogues and random picks from the rest.

The assay deals with DeltatarO mutant. The assay can be described thus: growth inhibition of S. aureus wild type versus tarO mutant, primary screen, teichoic acid synthesis inhibitors, RN4220, OD600 (AID 463173). The settings on record: OD600, 18 h, stronger effect = lower value, screened at 18.75 µg/mL (by protocol).
`CNC(=S)NC1CC2CCCC(C1)N2Cc1ccco1` (stereo not drawn): the survival was 80% (inactive).

`O=C(Cn1c(=O)n(CCc2ccccc2)c(=O)c2c3c(sc21)CCCC3)Nc1ccc(F)c(F)c1`: the survival is 84% (inactive).

As to `CC1CN(C(=O)N2CCC(C(=O)NCc3ccccc3F)CC2)c2cc(Cl)ccc2O1` (stereo not drawn), the survival was 60% (inactive).

In the case of `COc1ccc(NC(=O)Cn2c(=O)oc3cc(S(=O)(=O)NC4CCCC4)ccc32)cc1OC`, the survival was 93% (inactive).

For `CC(C)N(C(=O)c1cc2c(Cl)nc3ccccc3c2s1)C1CCCCC1`, the survival was 16% (active).

On to `CCN(CC)S(=O)(=O)c1ccc(-n2cnnn2)c(C)c1`, for which the survival was 111% (inactive).

As for `FC(F)(F)c1cccc(C(c2nnnn2Cc2ccccc2)N(Cc2ccco2)CC2CCCO2)c1` (stereo not drawn), the survival was 105% (inactive).

On to `CN(C)c1ccc(C(CNS(=O)(=O)c2ccc(F)cc2F)N2CCOCC2)cc1` (stereo not drawn), for which the survival was 69% (inactive).

Turning to `Cc1ccc2[nH]c3c(=O)n(CC(=O)NC(C)C)ncc3c2c1`, the survival is 6% (active).

`O=C(CCC1N=C2c3ccccc3N=C(SCc3ccc(Cl)cc3)N2C1=O)NCc1cccs1` (stereo not drawn): the survival is 47% (active).

On to `O=C(CSc1nc2ncccc2o1)Nc1ccc(Cl)cc1F`, for which the survival was 70% (inactive).

As to `COc1ccc(OC)c(C2c3c(-c4ccc(Br)cc4)n[nH]c3C(=O)N2c2ccc(Cl)cc2)c1` (stereo not drawn), the survival is 89% (inactive).

As for `Cc1ccc(CCNC(=O)c2cn(C)c3ccc(S(=O)(=O)N4CCC(C)CC4)cc3c2=O)cc1`, the survival was 72% (inactive).

`COc1ccc(NC(=O)N2CCc3c(sc4c3CCCC4)C2c2ccccc2OC)cc1` (stereo not drawn): the survival was 54% (active).

Regarding `Cc1cccc(NC(=O)c2oc3ccccc3c2NC(=O)c2cc(=O)c3ccc(C)cc3o2)c1`, the survival is 28% (active).

In the case of `O=C(c1ccc(F)cc1)n1nc(-c2cccnc2)nc1NCc1ccccc1`, the survival was 71% (inactive).

As to `COCCCNC(=O)CCC(=O)N1Cc2ccccc2Oc2ncccc21`, the survival is 84% (inactive).

`COc1ccc(-n2c(=O)c3ccccc3n(CC(=O)NCCc3ccccc3)c2=O)c(OC)c1`: the survival is 74% (inactive).

On to `CC(=O)Nc1c(C)nn(-c2ccccc2)c1N1CCC(C(=O)NCc2cccc(F)c2)CC1`, for which the survival was 6% (active).

Turning to `Cc1ccccc1CN1C(=O)c2ccccc2Sc2ccc(C(=O)NC3CCCCC3)cc21`, the survival is 71% (inactive).

Consider `CCOc1ccc(C(=O)c2cn(CC(=O)Nc3ccc(OC)cc3)c3cc4c(cc3c2=O)OCCO4)cc1`, for which the survival was 82% (inactive).

Take `O=C(CSc1oc(-c2ccco2)nc1S(=O)(=O)c1ccc(Cl)cc1)c1ccc(Cl)cc1`: the survival was 80% (inactive).

For the molecule `Cc1ccccc1Nc1c(-c2ccc(N3CCOCC3)cc2)nc2ccccn12`, the survival was 41% (active).

Turning to `CC(=O)N1CCc2c(sc(NC(=O)CSc3ccccc3)c2-c2nc3ccccc3s2)C1`, the survival was 109% (inactive).

`Cc1ccc(N(CC(=O)NC2CCCC2)C(=O)c2ccc(N3CCCC3)nc2)cc1`: the survival is 89% (inactive).

Turning to `CCn1c(C(=O)NCc2ccccc2)cc2sc(Cl)cc21`, the survival is 34% (active).

On to `COc1ccc(OC)c(C2C(C(=O)Nc3ccc(C)cc3C)=C(C)Nc3c(C(=O)Nc4ccc(F)cc4)cnn32)c1` (stereo not drawn), for which the survival was 96% (inactive).

With `Cc1cccc2nc(-c3ccc(N(C)C)cc3)c(Nc3ccc4c(c3)OCO4)n12`, the survival is 102% (inactive).

Turning to `CCOC(=O)c1c(C)sc(-c2c(-c3cccc(Cl)c3)[nH]c3c2c(=O)n(C)c(=O)n3C)c1O`, the survival is 113% (inactive).

Turning to `Cn1c(=O)c2cc(C(=O)N3CCN(c4cccc(C(F)(F)F)c4)CC3)sc2c2ccccc21`, the survival was 92% (inactive).

On to `COc1ccc(S(=O)(=O)n2nc(C)c(S(=O)(=O)N3CCC(C)CC3)c2C)cc1OC`, for which the survival was 70% (inactive).

As to `COc1ccc(-c2[nH]c(-c3ccc(O)cc3)nc2-c2ccccc2)cc1`, the survival was 3% (active).

With `COc1ccccc1N1CCN(C(=O)c2ccco2)CC1`, the survival was 104% (inactive).

In the case of `COc1cccc(CNC(=O)c2c3c(nc4ccccc24)C(=O)N(C2CCCCC2)C3)c1`, the survival was 46% (active).

For `CCOc1ccccc1CNC(=O)C1CCN(c2nnc(C)c3c(C)n(-c4ccc(C)cc4)nc23)CC1`, the survival is 68% (inactive).

As for `COC(=O)c1sc(N)c(C#N)c1C`, the survival was 74% (inactive).

On to `Cc1ccc(NC(=O)Cc2csc(C)n2)c(C)c1`, for which the survival is 40% (active).

On to `Cc1ccc(Cl)cc1NC(=O)CC1Sc2ccccc2NC1=O` (stereo not drawn), for which the survival is 93% (inactive).

For `COC(=O)c1cc(NC(=O)CCc2c(C)nc3cc(-c4ccccc4)nn3c2C)cc(C(=O)OC)c1`, the survival was 118% (inactive).

For the molecule `CN(C)c1ccc(C(CNS(=O)(=O)c2ccc(F)cc2)N2CCCC2)cc1` (stereo not drawn), the survival was 106% (inactive).

In the case of `CCN(CC)C(=O)Cn1c(SCCOc2ccc(Cl)cc2)nc2ccccc21`, the survival was 43% (active).

As for `Cc1ccc2c(c1)c(=O)c1ccccc1n2CCCC(=O)Nc1ccc(C)c(F)c1`, the survival is 105% (inactive).

For `CCOc1ccc(NC(=O)c2c(NC(=O)Cc3ccccc3)sc3c2CCCC3)cc1`, the survival was 45% (active).

In the case of `CC(=O)c1ccc(N2CCN(S(=O)(=O)c3cc(-c4onc(C)c4C)ccc3C)CC2)cc1`, the survival is 84% (inactive).

As for `COc1ccc(C(=O)Nc2cc(C)c(O)c(-c3nc4ccccc4s3)c2)cc1OC`, the survival is 51% (inactive).

Regarding `Cc1ccc2nc(NC(=O)CSc3nccn3Cc3ccc(F)cc3)sc2c1`, the survival was 99% (inactive).

Turning to `Cc1ccccc1NC(=O)C(=O)NCC(c1ccc2c(c1)OCO2)N1CCN(c2ccccc2)CC1` (stereo not drawn), the survival was 73% (inactive).

`COc1ccc(-c2nnc(SCC(=O)Nc3cccc(Cl)c3C)nc2-c2ccc(OC)cc2)cc1`: the survival is 89% (inactive).

In the case of `COc1ccc(Br)cc1CNC(=O)c1cc(=O)[nH]c2ccc(S(=O)(=O)N3CCCCC3)cc12`, the survival was 84% (inactive).

Turning to `Cc1ccc(CNC(=O)c2nc(SCc3ccccc3C)ncc2Cl)cc1`, the survival is 76% (inactive).

Take `COc1ccc(OC)c(NS(=O)(=O)c2ccc3[nH]c4c(c3c2)CCCCC4)c1`: the survival was 77% (inactive).

Turning to `CSc1ccc(CCNC(=O)c2cnc3c(C)cccn3c2=O)cc1`, the survival is 89% (inactive).

On to `Cc1ccc(NC(=O)c2nc(S(C)(=O)=O)ncc2N(Cc2ccco2)Cc2ccccc2F)c(C)c1`, for which the survival was 37% (active).

For `CC(=O)Nc1nonc1-c1nnc(SCC(=O)Nc2cc(C)ccc2C)n1-c1ccccc1`, the survival was 104% (inactive).

On to `CC(C)(C)c1ccc(OCC(=O)N2CCC(c3nc4ccccc4s3)CC2)cc1`, for which the survival is 84% (inactive).

As for `Cc1ccc2nc(N3CCN(c4ccccc4)CC3)c3nnnn3c2c1`, the survival is 88% (inactive).

Take `CCc1ccc(NCc2cc3cc4c(cc3n(CC(=O)Nc3ccccc3Cl)c2=O)OCO4)cc1`: the survival was 73% (inactive).

With `CCc1ccc(-c2[nH]c3c(c2-c2sc(C)c(C(=O)OC)c2O)c(=O)n(C)c(=O)n3C)cc1`, the survival was 51% (inactive).

`Cc1ccc(C)c(Cn2c(SCC(=O)NCc3ccccc3)nc3ccccc32)c1`: the survival was 73% (inactive).

On to `CCc1ccc(CNC(=O)Cn2nc(C)n3c(cc4cc(C)ccc43)c2=O)cc1`, for which the survival was 83% (inactive).

Turning to `COC(=O)c1ccc(OCC2c3cc(OC)c(OC)cc3CCN2C(=O)c2ccc(F)cc2)cc1` (stereo not drawn), the survival was 76% (inactive).

As to `COc1ccc(/C=C(\C#N)c2nc(-c3cc4ccccc4oc3=O)cs2)cc1OC`, the survival was 65% (inactive).

Turning to `Cc1ccc(S(=O)(=O)N2CCCC2C(N)=O)cc1` (stereo not drawn), the survival is 59% (inactive).

For `CCc1ccccc1NC(=O)C1CCN(c2cnccn2)CC1`, the survival was 43% (inactive).

Take `CCc1ccc(NC(=O)Cn2c(=O)n(-c3ccccc3)c(=O)c3ccc(C(=O)NCc4ccc5c(c4)OCO5)cc32)cc1`: the survival was 112% (inactive).

For `Cc1ccc2c(c1)N(C(=O)N1CCC(C(=O)NCc3ccccc3C)CC1)CC(C)O2` (stereo not drawn), the survival is 74% (inactive).

Consider `Cc1ccc2oc(C(=O)Nc3ccc(S(=O)(=O)N4CCCC(C)C4)cc3)cc(=O)c2c1` (stereo not drawn), for which the survival is 69% (inactive).

Consider `O=C(Nc1nc2n(n1)C(c1ccccc1)C=C(c1ccccc1)N2)c1ccccc1` (stereo not drawn), for which the survival was 109% (inactive).

In the case of `CCOc1cc(CNCCSc2nnnn2C)ccc1OCc1ccc(Cl)cc1Cl`, the survival was -6% (active).

Turning to `C=C(C)Cn1c(SCC(=O)c2ccc(OC)cc2)nc2sc3c(c2c1=O)CCCC3`, the survival is 75% (inactive).

`Cc1ccc(S(=O)(=O)N2CCOCC2)cc1C(=O)Nc1ccccc1C(=O)O`: the survival is 83% (inactive).

Consider `Cc1cc(C)c(/C=C/c2onc(C)c2S(=O)(=O)N2CCC(C(=O)Nc3ccc(Cl)c(C(F)(F)F)c3)CC2)c(C)c1`, for which the survival is 67% (inactive).

`Cc1cc(C(=O)Nc2ccccc2C(=O)O)c(C)o1`: the survival is 66% (inactive).

For `COc1ccccc1C(=O)Nc1cc2c(cc1N1CCCC1)n(C)c(=O)c(=O)n2C`, the survival is 89% (inactive).

In the case of `c1ccc(CN2CCN(c3ncnc4c3cnn4-c3ccccc3)CC2)cc1`, the survival was 69% (inactive).

For `CCOc1ccccc1CN1CCc2nc(N3CCN(c4ccccc4F)CC3)ncc2C1`, the survival is -4% (active).

For the molecule `Cc1ccc(-c2nc3nc(C)cc(N4CCN(c5cc(Cl)ccc5C)CC4)n3n2)cc1`, the survival is 86% (inactive).

As for `C#CCSc1nc(-c2ccccc2)cc(-c2ccccc2)c1C#N`, the survival is 40% (active).

Regarding `C=Cn1c(C)c(C(C#N)=C(C#N)C#N)c2c1CCCC2`, the survival was 2% (active).

For `COc1ccc(Nc2ncc(C(=O)Nc3cc(C)ccc3OC)c3ccccc23)cc1`, the survival is 50% (inactive).

Turning to `CCc1sc(Nc2cccc(C)c2)nc1-c1cc2cccc(OC)c2oc1=O`, the survival is 94% (inactive).

`COc1ccc(NC(=O)c2ccc(COc3ccccc3OC)o2)cc1OC`: the survival was 61% (inactive).

Regarding `Cc1[nH]c2ccccc2c1C1(O)C(=O)N(Cc2ccccc2Cl)c2ccccc21` (stereo not drawn), the survival was 51% (inactive).

Consider `CCCOc1ccc(CNC(=O)C2CCN(C(=O)c3sccc3-n3cccc3)CC2)cc1`, for which the survival was 79% (inactive).

As to `COc1cc(C2CC(=O)N(c3ccc(C)c(Cl)c3)C3=C2C(=O)OC3)cc(OC)c1OC` (stereo not drawn), the survival is 72% (inactive).

As to `CCc1nn2c(=O)cc(COC(=O)Cc3ccccc3)nc2s1`, the survival was 72% (inactive).

Consider `Cc1ccc2nc(N(Cc3cccnc3)C(=O)c3ccc4c(c3)OCCO4)sc2c1`, for which the survival was 70% (inactive).

Regarding `O=C(NC1CCCCC1)c1ccc(Cn2c(SCc3ccccc3)nc3cccnc32)cc1`, the survival was 83% (inactive).

Consider `Cc1ccc(C)c(NC(=O)CSc2nc3c([nH]c4ccccc43)c(=O)n2-c2ccc(F)cc2)c1`, for which the survival is 32% (active).

For the molecule `Cc1cccc(Nc2c(-c3cccs3)nc3nc(C)cc(C)n23)c1`, the survival is 151% (inactive).

In the case of `Cc1ccc(N2CCN(C(=O)c3cc(S(=O)(=O)N4CCCCC4)c[nH]3)CC2)c(C)c1`, the survival is 102% (inactive).

As for `O=C1CC(c2ccccc2)Cc2[nH]c(=O)c(C(=O)Nc3ccc(F)cc3)cc21` (stereo not drawn), the survival was 101% (inactive).

With `CCOC(=O)c1c(NC(=O)/C=C/c2ccc(OC)c(OC)c2)sc(C(C)=O)c1C`, the survival is 118% (inactive).
